# Data from the supplement of paper PMC11732987, “Enantioselective OTUD7B fragment discovery through chemoproteomics screening and high-throughput optimisation” (Communications Chemistry, 2025).
# Unmarked numbers belong to inactive results.
# Compound: ClCC(=O)NC1(CCCC1)C#N
# Assay: log2 ratio of Biotin-Ahx-Ub-VS probe labelling (compound/DMSO); higher = less target engagement, active = hit call of the paper (q ≤ 0.05, log2 ratio ≤ -1)
# Settings: compound concentration: 50uM; treatment time: 3 h
# Experimental: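 Round 2 competitive ABPP in HEK293T lysate. Compounds were tested at 50 and 200 µM for 3 h, followed by Biotin-Ahx-Ub-VS enrichment and diaPASEF LC-MS/MS. Values are the average log2 ratio (compound/DMSO) from an unpaired t-test (n=3 treated, n=26 DMSO).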
# UniProt Q53GS9, sequence (Q53GS9 whole entry): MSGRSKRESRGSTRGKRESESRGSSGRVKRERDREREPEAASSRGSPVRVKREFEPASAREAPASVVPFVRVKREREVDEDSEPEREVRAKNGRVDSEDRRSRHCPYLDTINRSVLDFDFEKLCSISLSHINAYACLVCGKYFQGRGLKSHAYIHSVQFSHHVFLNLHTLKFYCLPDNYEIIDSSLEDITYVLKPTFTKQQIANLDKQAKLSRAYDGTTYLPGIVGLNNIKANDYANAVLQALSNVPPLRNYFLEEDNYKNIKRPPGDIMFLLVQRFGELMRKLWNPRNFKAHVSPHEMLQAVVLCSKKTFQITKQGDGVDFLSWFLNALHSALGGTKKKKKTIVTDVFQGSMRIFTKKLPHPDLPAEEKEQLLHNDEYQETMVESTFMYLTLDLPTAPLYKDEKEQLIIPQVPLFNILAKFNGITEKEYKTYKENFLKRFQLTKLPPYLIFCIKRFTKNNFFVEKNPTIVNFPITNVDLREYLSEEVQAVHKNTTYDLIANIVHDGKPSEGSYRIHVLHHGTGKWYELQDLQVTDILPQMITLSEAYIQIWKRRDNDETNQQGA
# UniProt P09936, sequence (P09936 whole entry, looked up): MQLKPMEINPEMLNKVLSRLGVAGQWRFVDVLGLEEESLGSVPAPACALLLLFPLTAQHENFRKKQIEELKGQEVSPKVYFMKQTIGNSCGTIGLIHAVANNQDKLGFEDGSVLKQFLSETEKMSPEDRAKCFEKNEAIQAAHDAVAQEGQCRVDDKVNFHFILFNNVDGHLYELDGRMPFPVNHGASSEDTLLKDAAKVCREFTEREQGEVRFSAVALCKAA
# UniProt P51784, sequence (P51784 whole entry): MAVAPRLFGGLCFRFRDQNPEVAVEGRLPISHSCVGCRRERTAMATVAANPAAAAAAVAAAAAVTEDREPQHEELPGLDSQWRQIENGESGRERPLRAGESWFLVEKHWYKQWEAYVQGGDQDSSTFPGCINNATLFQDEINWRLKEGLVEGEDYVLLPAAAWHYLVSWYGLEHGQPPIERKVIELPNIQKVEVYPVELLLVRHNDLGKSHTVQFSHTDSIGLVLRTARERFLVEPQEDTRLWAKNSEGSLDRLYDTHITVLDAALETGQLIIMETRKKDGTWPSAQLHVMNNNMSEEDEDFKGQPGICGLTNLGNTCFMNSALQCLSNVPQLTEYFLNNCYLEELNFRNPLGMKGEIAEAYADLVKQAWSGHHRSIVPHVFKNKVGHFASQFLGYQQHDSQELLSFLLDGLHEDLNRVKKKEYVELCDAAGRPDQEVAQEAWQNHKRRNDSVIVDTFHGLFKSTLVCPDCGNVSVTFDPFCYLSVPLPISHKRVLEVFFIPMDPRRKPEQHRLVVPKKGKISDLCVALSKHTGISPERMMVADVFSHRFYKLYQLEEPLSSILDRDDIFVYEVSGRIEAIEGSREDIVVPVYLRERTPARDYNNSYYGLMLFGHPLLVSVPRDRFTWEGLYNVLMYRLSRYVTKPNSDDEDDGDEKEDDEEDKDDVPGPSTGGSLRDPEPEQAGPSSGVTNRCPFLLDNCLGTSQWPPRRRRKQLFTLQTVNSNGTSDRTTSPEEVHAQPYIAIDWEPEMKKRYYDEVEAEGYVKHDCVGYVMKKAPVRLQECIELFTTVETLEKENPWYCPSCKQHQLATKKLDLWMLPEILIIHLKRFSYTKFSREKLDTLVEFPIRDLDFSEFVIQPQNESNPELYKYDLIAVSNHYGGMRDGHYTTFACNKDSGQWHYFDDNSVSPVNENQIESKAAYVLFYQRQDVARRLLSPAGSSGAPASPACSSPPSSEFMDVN
# UniProt P45974, sequence (P45974 whole entry): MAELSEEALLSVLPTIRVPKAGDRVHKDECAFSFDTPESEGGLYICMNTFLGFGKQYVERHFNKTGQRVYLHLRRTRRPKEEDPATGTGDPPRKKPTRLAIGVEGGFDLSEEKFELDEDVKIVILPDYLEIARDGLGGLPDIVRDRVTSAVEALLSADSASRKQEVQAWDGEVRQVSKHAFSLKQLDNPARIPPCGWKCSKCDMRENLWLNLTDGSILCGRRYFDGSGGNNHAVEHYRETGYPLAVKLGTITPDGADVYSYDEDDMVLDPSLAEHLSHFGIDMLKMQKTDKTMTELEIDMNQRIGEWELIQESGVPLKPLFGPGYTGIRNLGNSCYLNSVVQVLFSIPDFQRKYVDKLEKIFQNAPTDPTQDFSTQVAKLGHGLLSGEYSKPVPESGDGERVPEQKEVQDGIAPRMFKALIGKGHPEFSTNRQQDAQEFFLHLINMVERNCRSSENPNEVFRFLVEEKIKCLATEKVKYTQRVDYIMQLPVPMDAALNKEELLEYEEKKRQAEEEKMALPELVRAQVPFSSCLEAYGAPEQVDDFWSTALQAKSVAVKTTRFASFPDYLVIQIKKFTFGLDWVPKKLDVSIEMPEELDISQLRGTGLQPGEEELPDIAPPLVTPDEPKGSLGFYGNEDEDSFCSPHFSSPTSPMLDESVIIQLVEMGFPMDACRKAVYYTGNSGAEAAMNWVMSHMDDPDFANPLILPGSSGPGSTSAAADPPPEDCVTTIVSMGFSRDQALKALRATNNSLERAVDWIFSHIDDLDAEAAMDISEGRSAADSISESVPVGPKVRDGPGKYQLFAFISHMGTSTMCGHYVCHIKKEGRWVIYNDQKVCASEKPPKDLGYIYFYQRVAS
# UniProt Q13107, sequence (Q13107 whole entry): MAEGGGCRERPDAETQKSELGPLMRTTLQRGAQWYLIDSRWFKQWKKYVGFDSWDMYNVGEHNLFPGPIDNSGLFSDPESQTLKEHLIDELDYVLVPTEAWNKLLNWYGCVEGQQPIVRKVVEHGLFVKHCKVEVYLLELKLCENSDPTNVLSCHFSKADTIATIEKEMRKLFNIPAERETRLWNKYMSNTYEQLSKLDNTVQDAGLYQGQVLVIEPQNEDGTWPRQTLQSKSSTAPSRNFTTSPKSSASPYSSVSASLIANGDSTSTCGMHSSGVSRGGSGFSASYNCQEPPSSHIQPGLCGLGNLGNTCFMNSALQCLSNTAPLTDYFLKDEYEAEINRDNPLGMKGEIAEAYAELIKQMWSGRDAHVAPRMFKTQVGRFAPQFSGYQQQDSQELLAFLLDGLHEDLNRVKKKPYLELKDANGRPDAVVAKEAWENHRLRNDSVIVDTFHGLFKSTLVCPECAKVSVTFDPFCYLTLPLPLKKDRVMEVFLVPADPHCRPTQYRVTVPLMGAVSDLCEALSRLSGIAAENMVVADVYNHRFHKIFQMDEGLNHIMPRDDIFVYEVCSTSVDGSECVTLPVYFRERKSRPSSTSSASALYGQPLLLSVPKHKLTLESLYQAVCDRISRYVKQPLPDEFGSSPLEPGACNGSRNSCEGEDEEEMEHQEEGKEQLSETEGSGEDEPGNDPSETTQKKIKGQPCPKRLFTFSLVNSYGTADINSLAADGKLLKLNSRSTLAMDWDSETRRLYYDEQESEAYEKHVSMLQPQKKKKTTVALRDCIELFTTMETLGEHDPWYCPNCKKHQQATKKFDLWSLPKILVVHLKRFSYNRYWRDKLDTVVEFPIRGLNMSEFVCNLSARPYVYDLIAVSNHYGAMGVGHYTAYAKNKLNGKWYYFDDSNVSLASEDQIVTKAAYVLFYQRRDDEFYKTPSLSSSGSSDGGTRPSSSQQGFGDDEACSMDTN
# UniProt O00303, sequence (O00303 whole entry): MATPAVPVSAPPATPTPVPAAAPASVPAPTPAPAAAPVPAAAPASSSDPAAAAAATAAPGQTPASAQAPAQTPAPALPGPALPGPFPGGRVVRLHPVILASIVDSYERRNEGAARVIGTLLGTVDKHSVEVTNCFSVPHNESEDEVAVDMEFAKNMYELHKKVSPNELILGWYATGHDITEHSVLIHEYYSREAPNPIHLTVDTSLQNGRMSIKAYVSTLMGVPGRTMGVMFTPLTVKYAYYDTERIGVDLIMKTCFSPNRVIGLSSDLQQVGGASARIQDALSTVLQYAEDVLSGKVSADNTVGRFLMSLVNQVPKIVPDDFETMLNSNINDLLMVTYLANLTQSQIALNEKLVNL
# UniProt Q92560, sequence (Q92560 whole entry): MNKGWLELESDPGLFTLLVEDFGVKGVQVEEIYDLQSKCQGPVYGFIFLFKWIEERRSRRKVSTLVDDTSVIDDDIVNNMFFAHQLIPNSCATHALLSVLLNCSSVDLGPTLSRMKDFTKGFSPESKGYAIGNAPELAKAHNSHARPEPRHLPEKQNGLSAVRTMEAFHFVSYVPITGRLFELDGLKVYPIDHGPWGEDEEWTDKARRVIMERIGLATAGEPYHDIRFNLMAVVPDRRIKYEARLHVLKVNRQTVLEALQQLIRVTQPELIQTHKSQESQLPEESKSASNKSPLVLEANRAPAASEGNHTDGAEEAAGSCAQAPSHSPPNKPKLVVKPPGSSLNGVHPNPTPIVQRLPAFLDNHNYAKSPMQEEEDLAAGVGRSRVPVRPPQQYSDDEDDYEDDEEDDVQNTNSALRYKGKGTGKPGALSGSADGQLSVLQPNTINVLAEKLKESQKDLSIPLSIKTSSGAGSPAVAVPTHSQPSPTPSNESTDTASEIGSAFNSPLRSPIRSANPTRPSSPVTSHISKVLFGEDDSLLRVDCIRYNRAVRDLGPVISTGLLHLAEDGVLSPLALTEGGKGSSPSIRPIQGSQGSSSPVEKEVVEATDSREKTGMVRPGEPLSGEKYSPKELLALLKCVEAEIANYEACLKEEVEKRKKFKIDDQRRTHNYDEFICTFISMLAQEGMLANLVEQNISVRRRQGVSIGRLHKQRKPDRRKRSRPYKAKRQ
# UniProt P51665, sequence (P51665 whole entry): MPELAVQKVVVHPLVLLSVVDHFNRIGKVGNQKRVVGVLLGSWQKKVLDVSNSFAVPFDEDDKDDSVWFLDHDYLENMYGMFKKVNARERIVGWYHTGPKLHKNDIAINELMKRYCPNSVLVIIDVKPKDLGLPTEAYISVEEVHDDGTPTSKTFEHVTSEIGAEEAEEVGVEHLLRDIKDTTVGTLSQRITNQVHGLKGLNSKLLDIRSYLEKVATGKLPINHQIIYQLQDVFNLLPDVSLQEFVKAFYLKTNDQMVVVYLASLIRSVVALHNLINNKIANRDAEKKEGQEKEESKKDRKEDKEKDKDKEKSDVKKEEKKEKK
row,Target,log2 ratio of Biotin-Ahx-Ub-VS probe labelling
1,UCHL3 (UniProt P15374),-0.252
2,USP39 (UniProt Q53GS9),0.213
3,EIF3F (UniProt O00303),0.000219
4,USP15 (UniProt Q9Y4E8),-0.194
5,UCHL1 (UniProt P09936),-0.205
6,USP28 (UniProt Q96RU2),0.02
7,PRPF8 (UniProt Q6P2Q9),-0.0469
8,USP48 (UniProt Q86UV5),-0.156
9,USP38 (UniProt Q8NB14),-0.219
10,USP12 (UniProt O75317),-0.429
11,USP4 (UniProt Q13107),-0.0435
12,BAP1 (UniProt Q92560),-1.04 (active)
13,OTUD7B (UniProt Q6GQQ9),-1.16 (active)
14,FAM105A (UniProt Q9NUU6),-0.0646
15,MINDY4 (UniProt Q4G0A6),-0.742
16,ALG13 (UniProt Q9NP73),-0.154
17,USP5 (UniProt P45974),-0.165
18,PSMD7 (UniProt P51665),-1.2
19,VCPIP1 (UniProt Q96JH7),-0.312
20,UniProt P51784,0.0618

# Same assay, conditions: compound concentration: 200uM; treatment time: 3 h
row,Target,log2 ratio of Biotin-Ahx-Ub-VS probe labelling
1,UCHL3 (UniProt P15374),-0.294
2,USP39 (UniProt Q53GS9),-0.0479
3,EIF3F (UniProt O00303),0.192
4,USP15 (UniProt Q9Y4E8),-0.0271
5,UCHL1 (UniProt P09936),-0.155
6,USP28 (UniProt Q96RU2),-0.257
7,PRPF8 (UniProt Q6P2Q9),-0.0301
8,USP48 (UniProt Q86UV5),-0.0443
9,USP38 (UniProt Q8NB14),-0.177
10,USP12 (UniProt O75317),0.0646
11,USP4 (UniProt Q13107),-0.588
12,BAP1 (UniProt Q92560),-2.81 (active)
13,OTUD7B (UniProt Q6GQQ9),-3.09 (active)
14,FAM105A (UniProt Q9NUU6),0.0452
15,MINDY4 (UniProt Q4G0A6),0.517
16,ALG13 (UniProt Q9NP73),0.381
17,USP5 (UniProt P45974),-0.145
18,PSMD7 (UniProt P51665),-0.91
19,VCPIP1 (UniProt Q96JH7),-0.217
20,UniProt P51784,0.0228
